Laboratory results from the supplement of paper PMC10981050.
Values joined by “and” are separate entries in the source; they are usually repeats but may differ in a detail not shown here. Equal values may be shown once. Where a name gives a salt, the structure may show the parent alone.

system: K562; test: cell viability relative to vehicle control; higher = less cytotoxic; conditions: 10 µM; SRSF2 genotype: SRSF2 P95H/wt
Summary of the method: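 After removal of identity-inconsistent compounds, the Selleck bioactive, kinase and epigenetic probe libraries were screened on CRISPR-edited mutant clones and isogenic wild-type clones of four leukaemia lines. Plates were 384-well, each well holding 2000 cells in 50 µL medium and receiving a single 10 µM acoustically dispensed dose. CellTiter-Glo luminescence was read 48 h later, after the supernatant was taken off. Genedata Screener was used to express viability as percent of the on-plate vehicle control.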

Row | Structure (SMILES) | cell viability
1 | OC[C@H]1O[C@@](CO)(O[C@H]2O[C@H](CO)[C@@H](O)[C@H](O)[C@H]2O)[C@@H](O[C@H]2O[C@H](CO)[C@@H](O)[C@H](O)[C@H]2O)[C@@H]1O [D-(+)-Melezitose] | 100%
2 | COc1ccc2c3c1O[C@H]1C[C@@H](O)C=C[C@@]31CCN(C)C2 [Galanthamine] | 103% and 106%
3 | COc1cc(C(=O)O)ccc1O [Vanillic acid] | 103% and 97.7%
4 | CN[C@H]1CC[C@@H](c2ccc(Cl)c(Cl)c2)c2ccccc21 [Sertraline HCl] | 30.3% and 54.2%
5 | Clc1ccc(CSC(Cn2ccnc2)c2ccc(Cl)cc2Cl)cc1 (configuration not stated) [Sulconazole Nitrate] | 57.2% and 61.2%
6 | CC1(C)[C@@H](O)CC[C@]2(C)[C@H]3C(=O)C=C4[C@@H]5C[C@@](C)(C(=O)O)CC[C@]5(C)CC[C@@]4(C)[C@]3(C)CC[C@@H]12 [Enoxolone (Glycyrrhetin)] | 97.3% and 106%
7 | C[C@H](N=C(NC#N)Nc1cccc2ncccc12)c1ccccc1 | 99.3% and 100%
8 | CC(C)n1nc(-c2cc3cc(O)ccc3[nH]2)c2c(N)ncnc21 [Torkinib (PP242)] | 21.2% and 25.5%
9 | CC1(C)O[C@@H]2C[C@H]3[C@@H]4CCC5=CC(=O)C=C[C@]5(C)[C@H]4[C@@H](O)C[C@]3(C)[C@]2(C(=O)CO)O1 [Desonide] | 97.9% and 104%
10 | O=C(Nc1ccccc1)N1CCN(c2nc(-c3ccccc3)ns2)CC1 | 79.1% and 89.2%
11 | O=C1C[C@@H](c2ccccc2)Oc2cc(O)cc(O)c21 [Pinocembrin] | 91.6% and 92.5%
12 | CC1OC(OC2C(OC3CCC4(C)C(CCC5(C)C4CC=C4C6CC(C)(C)CCC6(C(=O)OC6OC(COC7OC(CO)C(O)C(O)C7O)C(O)C(O)C6O)CCC45C)C3(C)CO)OCC(O)C2O)C(O)C(OC2OC(CO)C(O)C(O)C2O)C1O (configuration not stated) [Macranthoidin A] | 99.3% and 97.9%
